Source: PubChem (Broad Institute)
This is one part of a sample in which hits are shown more often than they occur.
U2OS ROS induce = raises reactive oxygen species in U2OS cancer cells | 2% of 46,000 active | ROS induction (% of piperlongumine), % at 10 µM | U2OS ROS induction, H2DCF-DA fluorescence | AID 624156; in the data active means ROS induction above about 79%, passing the limit was not always enough
Each line names hits and unclear results; the compound was inactive in the other large screens.

CC(=O)Nc1cc(C(=O)NC2CCC(C)CC2)ccc1S(=O)(=O)c1ccc(Cl)cc1 (centres undefined)	none
COc1ccc(/C=N/NC(=O)c2ccccn2)c(OC)c1	none
C=CCc1c(C)c(C#N)c2nc3ccccc3n2c1NCCc1ccc(OC)c(OC)c1	U2OS ROS induce 133
COc1ccc(NC(=O)Nc2ccc3c(c2)C(=O)N([C@H](C)CO)C[C@H](C)[C@@H](CN(C)Cc2ccccc2)OCCCC[C@@H](C)O3)cc1	none
COc1ccc(-c2cc(C)nc(SCC(=O)c3cccc([N+](=O)[O-])c3)n2)cc1	U2OS ROS induce 92
COc1ccc(S(=O)(=O)N(C)C[C@H]2Oc3c(NS(=O)(=O)c4ccc(C)cc4)cccc3C(=O)N([C@@H](C)CO)C[C@@H]2C)cc1	none
C[C@@H]1CN([C@@H](C)CO)C(=O)Cc2cc(NS(=O)(=O)c3cccs3)ccc2O[C@@H]1CN(C)S(=O)(=O)c1cccs1	none
C[C@@H]1CN([C@@H](C)CO)C(=O)c2cc(NC(=O)Cc3cn(C)c4ccccc34)ccc2O[C@H]1CN(C)Cc1ccc(Cl)c(Cl)c1	none
COC(=O)c1c(NC(=S)Nc2nc(C)cc(C)n2)sc2c1CCC(C)C2 (centres undefined)	none
Cc1cc(C(=O)Nc2cccc3c2O[C@H](CN(C)Cc2ccccc2)[C@H](C)CN([C@@H](C)CO)C3=O)n(C)n1	none
C[C@@H]1CN([C@H](C)CO)C(=O)Cc2cc(NC(=O)Cc3ccccc3)ccc2O[C@@H]1CN(C)Cc1ccc(Oc2ccccc2)cc1	U2OS ROS induce 94.6
CNC[C@@H]1Oc2c(NS(=O)(=O)c3ccc(C)cc3)cccc2C(=O)N([C@@H](C)CO)C[C@H]1C	none
C[C@H]1CN([C@@H](C)CO)C(=O)c2cccc(NS(=O)(=O)c3ccc(F)cc3)c2O[C@H]1CN(C)S(=O)(=O)c1ccccc1	none
Cc1ccc(S(=O)(=O)N(C)C[C@@H]2Oc3ccc(NS(=O)(=O)c4ccccc4)cc3CC(=O)N([C@H](C)CO)C[C@@H]2C)cc1	U2OS ROS induce 129.7
C[C@@H]1CN([C@H](C)CO)C(=O)Cc2cc(NS(=O)(=O)c3cn(C)cn3)ccc2O[C@H]1CN(C)Cc1ccccc1	none
Cc1ccc(S(=O)(=O)N(C)C[C@@H]2Oc3ccc(NS(=O)(=O)c4cccs4)cc3CC(=O)N([C@H](C)CO)C[C@H]2C)cc1	U2OS ROS induce 94.7
C[C@@H]1CN([C@H](C)CO)C(=O)Cc2cc(NC(=O)Nc3ccc(F)cc3)ccc2O[C@H]1CN(C)Cc1ccc(C(=O)Nc2ccccc2N)cc1	none
COCCOC(=O)N1C(=O)[C@@]2(c3cc(C#CCC(C(=O)OC)C(=O)OC)ccc31)[C@H](C(=O)N1CCc3cc(OC)c(OC)cc3C1)[C@H]1C(=O)O[C@H](c3ccccc3)[C@H](c3ccccc3)N1[C@@H]2c1ccc(O)cc1	none
COc1ccc(CN(C)C[C@H]2OCCCC[C@@H](C)Oc3ccc(NS(=O)(=O)c4ccc(F)cc4)cc3C(=O)N([C@H](C)CO)C[C@@H]2C)cc1	none
COc1ccc(NC(=O)Nc2ccc3c(c2)C(=O)N([C@H](C)CO)C[C@H](C)[C@H](CN(C)Cc2ccc(C(=O)O)cc2)OCCCC[C@@H](C)O3)cc1	none
COc1ccc(CN(C)C[C@@H]2OCCCC[C@@H](C)Oc3ccc(NC(=O)Nc4ccc(C(F)(F)F)cc4)cc3C(=O)N([C@H](C)CO)C[C@@H]2C)cc1	none
COC(=O)COc1cccc(NC(=O)c2cc(OC)cc(OC)c2)c1	U2OS ROS induce 108.3
COc1ccc(OC)c(N(CC(=O)Nc2cccc(C(F)(F)F)c2)S(C)(=O)=O)c1	none
COc1ccc(NC(=O)CSc2nc(C)cc(=O)[nH]2)cc1	none
FC(F)(F)c1cc(-c2ccccc2)nc2c(-c3ccccc3)cnn12	none
Cc1cc(C(=O)Nc2cccc3c2O[C@H](CN(C)Cc2ccc(-c4ccccc4)cc2)[C@H](C)CN([C@H](C)CO)C3=O)n(C)n1	none
NS(=O)(=O)c1cc2c(cc1C(F)(F)F)NCNS2(=O)=O	none
Cc1cc(C(=O)Nc2cccc3c2O[C@H](CN(C)Cc2ccc(-c4ccccc4)cc2)[C@H](C)CN([C@@H](C)CO)C3=O)n(C)n1	none
C[C@H]1CN([C@@H](C)CO)C(=O)Cc2cc(NC(=O)Cc3cn(C)c4ccccc34)ccc2O[C@H]1CN(C)Cc1ccc(C(=O)Nc2ccccc2N)cc1	none
CCOC(=O)c1cnc2ccc(OCC)cc2c1N1CCN(c2ccccc2)CC1	U2OS ROS induce 127.7
COc1ccc(CN(C)C[C@@H]2OCCCC[C@@H](C)Oc3ccc(NC(=O)Nc4ccc(F)cc4)cc3C(=O)N([C@H](C)CO)C[C@@H]2C)cc1	U2OS ROS induce 119.4
C[C@@H]1CN([C@@H](C)CO)C(=O)c2cccc(NC(=O)CCCCCC(=O)Nc3ccccc3N)c2O[C@H]1CN(C)CC1CC1	none
C[C@@H]1CN([C@H](C)CO)C(=O)Cc2cc(NS(=O)(=O)c3cccs3)ccc2O[C@H]1CN(C)S(C)(=O)=O	none
O=C1C=CC(=O)c2c(O)c(Cl)c(Cl)c(O)c21	none
c1ccc(CSc2nnc(-c3ccco3)n2-c2ccccc2)cc1	none
S=c1oc2ccc(Cl)cc2n1Cc1ccccc1	none
c1ccc(-n2ncc3c(N4CCc5ccccc54)ncnc32)cc1	none
CC(C)NC(=O)Nc1ccc2c(c1)CC(=O)N([C@@H](C)CO)C[C@@H](C)[C@@H](CN(C)C)O2	none
CCCc1cc(N2CCN(c3ccccc3)CC2)n2c(nc3ccccc32)c1C#N	none
C(=C\c1ccccc1)/CSc1nnc(-c2cccnc2)o1	none
Cc1cc(C(F)(F)F)nc(SCC(=O)c2cccc([N+](=O)[O-])c2)n1	none
CCC(Sc1nnc(C)n2c1cc1oc(C)cc12)C(=O)Nc1cccc(OC)c1 (centres undefined)	U2OS ROS induce 96.5
CNC[C@H]1Oc2c(NC(=O)c3ccncc3)cccc2C(=O)N([C@H](C)CO)C[C@H]1C	none
CC(C)NC(=O)Nc1ccc2c(c1)C(=O)N([C@@H](C)CO)C[C@H](C)[C@H](CN(C)CC1CCCCC1)O2	none
CC(C)n1cc(-c2noc(-c3cccs3)n2)c(=O)n(Cc2ccccc2)c1=O	none
COc1ccccc1-n1c(=O)c2c3c(sc2n2c(=S)[nH]nc12)CCC3	none
COc1ccc(S(=O)(=O)Nc2ccc3c(c2)C(=O)N([C@@H](C)CO)C[C@@H](C)[C@@H](CN(C)S(=O)(=O)c2ccccc2)O3)cc1	none
O=C(CSc1ncnc2sc3c(c12)CCCC3)Nc1cccc(F)c1	none
C[C@@H]1CN([C@H](C)CO)C(=O)c2cc(NS(C)(=O)=O)ccc2O[C@@H]1CN(C)S(=O)(=O)c1ccccc1	U2OS ROS induce 101.6
C=C1C(=O)O[C@H]2[C@H]1[C@@H](OC(=O)/C(C)=C\C)C(OC(C)=O)/C(C(=O)OC)=C\CC[C@@]1(C)O[C@H]21 (some centres undefined)	U2OS ROS induce 98
CNCCC=C1c2ccccc2CCc2ccccc21	none
Cc1ccc(NC(=O)CSc2nc(C)c(C)c(=O)[nH]2)cc1	none
O=C(COc1cc(O)c2c(=O)cc(-c3ccccc3)oc2c1)c1cccc([N+](=O)[O-])c1	none
C[C@H]1CN([C@@H](C)CO)C(=O)c2cccc(NC(=O)c3ccc(-c4nccs4)cc3)c2O[C@@H]1CN(C)Cc1ccc(C(=O)O)cc1	none
Cn1c(SCC(=O)Nc2ccc(F)c(F)c2)nnc1-c1ccccn1	none
COc1ccc(C(=O)Nc2ccccc2C(=O)NC(C(=O)O)C(C)C)cc1 (centres undefined)	none
CCS(=O)CCSc1nc(-c2ccc(Br)cc2)cc(-c2ccccc2)c1C#N (centres undefined)	U2OS ROS induce 166.4
C[C@@H]1CN([C@H](C)CO)C(=O)Cc2cc(NC(=O)Cc3cn(C)c4ccccc34)ccc2O[C@@H]1CN(C)Cc1ccc(C(=O)Nc2ccccc2N)cc1	U2OS ROS induce 85.8
C[C@H](CO)N1C[C@H](C)[C@@H](CN(C)S(=O)(=O)c2cn(C)cn2)Oc2ccc(NC(=O)Nc3ccc4c(c3)OCO4)cc2C1=O	none
CNC(=O)Cn1cc2c(n1)-c1c(oc(C(=O)N3CCCC3)c1C)CC2	none
C[C@H](CO)N1C[C@H](C)[C@H](CN(C)C(=O)Nc2cccc3ccccc23)Oc2c(NC(=O)Nc3cccc4ccccc34)cccc2C1=O	none
CCCc1nc(N)c(C#N)c(-c2ccccc2)c1CC	none
